Experimental data: PubChem BioAssay AID1159524 (National Center for Advancing Translational Sciences (NCATS), 2015)
Out of some 410,000 compounds screened, about 5,100 (1.2%) were called active. Roughly 8% stayed inconclusive and do not appear here. Calls follow the shape of the full dose curve; tested in HEK293T cells. The list comes from a sample in which actives are over-represented; it also holds similar structures and randomly drawn compounds. Where a call stands in place of a potency, no number is given.

Experiment: High Throughput Screening for Foot and Mouth Disease Virus Antivirals; also: read-out not given here; nearly all actives have a fitted effect of over 45% in size
Details: FMDV antiviral cell-based qHTS; series mostly up to 57.9 µM
Potency is read from the fitted curve at half-maximal effect.

SMILES	Potency
CCCCSc1[nH]c(=O)c(C(=O)OCC)cc1C#N	inactive
CCOc1ccc(C(=O)Nc2ccc3nc4c(c(Nc5ccccc5OC)c3c2)CCCC4)cc1	inactive
COc1ccc(CCNc2ncnc3nc[nH]c23)cc1OC	25.1 µM (active)
C/C=C/c1ccc(OCC(=O)OCC(=O)Nc2c(C)nn(-c3ccccc3)c2C)c(OC)c1	inactive
O=C(Nc1cccc(F)c1)N1CCC2(CC1)CCN(S(=O)(=O)c1ccccc1)CC2	inactive
Cn1c(SCC(=O)N2CCCc3ccccc32)ncc(C(=O)Nc2ccc(F)cc2)c1=O	inactive
CCOC(=O)c1cc(C)nc(S(C)(=O)=O)c1C#N	35.5 µM (active)
CCc1ccc2oc(-c3ccc(C)c(NC(=O)/C=C/c4ccco4)c3)nc2c1	inactive
Nc1nc2[nH]c(=O)c(=O)[nH]c2c(=O)[nH]1	inactive
COc1ccccc1CCn1c(=O)c(-c2cn(C)c3ccccc23)nc2cncnc21	inactive
CCN(CCCCOC(=O)c1ccc(OC)c(OC)c1)C(C)Cc1ccc(OC)cc1 (centres undefined)	inactive
Cc1cc(=O)[nH]c(SCc2ccc(Cl)cc2)n1	inactive
CCOC(=O)c1cc2c(=O)n3ccccc3nc2n(Cc2ccco2)c1=NC(=O)c1ccc(F)cc1	inactive
COc1ccccc1N1CCN(C(=O)c2ccc(Cl)c(S(=O)(=O)N3CCCC3)c2)CC1	20 µM (active)
Cc1cc(C(=O)CSc2nc(N)cc(=O)[nH]2)c(C)n1CCc1ccc(Cl)cc1	22.4 µM (active)
COc1ccc(CCNC(=O)c2nnc(CS(=O)(=O)c3ccccc3)o2)cc1OC	inactive
O=c1c(-c2ccc(F)c(F)c2)nc2cncnc2n1-c1ccccc1	inactive
N[C@H](Cc1o[nH]c(=O)c1Cl)C(=O)O	inactive
CC(=O)OCC(=O)[C@@]1(O)CCC2C3CCC4=CC(=O)CC[C@@]4(C)[C@]3(F)C(O)C[C@]21C (some centres undefined)	inactive
CCOc1ccc(N(Cc2ccccc2)C(=O)c2nc(S(C)(=O)=O)ncc2Cl)cc1	15.8 µM (active)
Cc1cccc(-n2ncc(C(=O)N3CCc4ccccc4C3)c2C2CCN(C(=O)OC(C)(C)C)CC2)c1	2 µM (active)
Cn1c(=O)oc2cc(S(=O)(=O)N3CCC(C(=O)Nc4ccc(OC(F)(F)F)cc4)CC3)ccc21	inactive
CCOC(=O)c1[nH]c(C)c(CCC(=O)N2CCN(c3ccccc3)CC2)c1C	inactive
COc1ccccc1-c1ccnc(-n2ncc(C(=O)NCCc3ccncc3)c2C)n1	inactive
CN(Cc1cn(Cc2ccc(C(F)(F)F)cc2)nn1)C1CN(Cc2cn(Cc3ccc(C(F)(F)F)cc3)nn2)S(=O)(=O)C1 (centres undefined)	17.8 µM (active)

SMILES	Potency
CC(=O)Nc1c(C)nn(-c2ccccc2)c1N1CCC(C(=O)Nc2cc(Cl)ccc2C)CC1	inactive
CC(C)CCOc1ccc(C(=O)C[N+]2(C)CCOCC2)cc1	inactive
Cc1ccccc1-c1nc(CS(=O)(=O)CC(=O)N2CCc3ccccc3C2)c(C)o1	inactive
CSc1ncnc2c1ncn2CC(=O)C1CCC2C3CCC4=CC(=O)CCC4(C)C3CCC12C (centres undefined)	11.2 µM (active)
CC(=O)Nc1ccc(S(=O)(=O)N2CCN(CCCOc3cc(C)ccc3C)CC2)cc1	31.6 µM (active)
Cn1cccc1C(=O)N1CCC2(CC1)CN(c1cccc(-c3ccccc3)c1)C2	inactive
CN(C)C(=O)c1ccc(-c2cncnc2Nc2ccccc2)cc1	inactive
O=C(c1cnccn1)N1CCC2(CCN(Cc3cc(C(F)(F)F)cc(C(F)(F)F)c3)CC2)CC1	inactive
O=C(c1cccc(F)c1)N1CCC2(CC1)CCN(c1ccccc1)CC2	inactive
O=C1CCCCC1C(=O)c1ccccc1 (centres undefined)	inactive
CC1=C(C(=O)OCc2ccccc2)C(c2ccco2)n2ncnc2N1 (centres undefined)	28.2 µM (active)
CCOc1ccc(NC(=O)c2cn(C3CCCCC3)c(=O)c3c2c2ccccc2n3C)cc1	inactive
Cn1c(SCc2ccc(F)cc2)nnc1-c1ccncc1	inactive
CCOC(=O)c1c(SCC(=O)Nc2cccc(C)c2C)nc(=O)[nH]c1C	inactive
O=C(Nc1ccc2c(c1)nc1n2CCCCC1)c1cc(S(=O)(=O)N2CCOCC2)ccc1Cl	25.1 µM (active)
COc1cc(OC)c2c(c1Cl)OC1(C2=O)C(O)=CC(=O)CC1C (centres undefined)	inactive
COc1ccc2c(c1OC)C(=O)OC2Nc1nc(-c2ccccc2)cs1 (centres undefined)	15.8 µM (active)
COc1cccc(N(CC(=O)NC2CCCC2)C(=O)CCCC(=O)Nc2ccccn2)c1	inactive
O=C(NCCCc1ccccc1)c1ccc2c(c1)sc1nc(-c3ccc(F)cc3)cn12	inactive
Cn1cnc([N+](=O)[O-])c1Sc1n[nH]c(N)n1	inactive
CC1=C(/C=C/C(C)=C/C=C/C(C)=C/C=C/C=C(C)/C=C/C=C(C)/C=C/C2=C(C)CCCC2(C)C)C(C)(C)CCC1	5.01 µM (active)
COc1ccccc1CNC(=O)c1ccc(Cl)c(S(=O)(=O)N2CCCC2)c1	inactive
O=C(O)C(O)[C@@](O)(Cc1ccc(O)cc1)C(=O)O (some centres undefined)	inactive
COc1ccc2c(c1)CCc1c(C(=O)Nc3cc(C)ccc3O)noc1-2	inactive
COc1ccccc1Cc1c(-c2ccc(Cl)cc2)nc2c3ccccc3ccn12	inactive

SMILES	Potency
c1ccc(Nc2nc(N3CCOCC3)c3ccccc3n2)cc1	11.2 µM (active)
CCOc1ccc(C(=O)c2cn(Cc3ccc(F)cc3)c3ccc(F)cc3c2=O)cc1	inactive
COc1ccc(-c2nn(C)c(=O)c3ccccc23)cc1NC(=O)COc1ccccc1	17.8 µM (active)
CC(C)NC(=O)N1CC[C@@]2(CCCN(C(=O)c3ccco3)C2)C1	inactive
COc1ccc(CNC(=O)c2c[nH]c3c(OC)cc(OC)cc3c2=O)cc1	inactive
O=C(c1ccco1)N1CCC[C@@]2(CCN(c3ccccc3)C2)C1	inactive
Clc1cc(NC2CCCCC2)ncn1	inactive
NC(=O)c1sc(-c2ccsc2)cc1N	inactive
O=C(c1cccc(F)c1)N1CCC2(CCCN(Cc3ccncc3)C2)CC1	inactive
COc1cccc(N2CCN(C3CC(=O)N(c4ccc(Cl)cc4)C3=O)CC2)c1 (centres undefined)	inactive
O=C(CCS(=O)(=O)c1ccc2c(c1)NC(=O)CO2)Nc1cccc(C(F)(F)F)c1	inactive
CCc1noc(C)c1C(=O)NCCN1Cc2cc(OC)ccc2OC(CC)C1 (centres undefined)	inactive
CCC(C(=O)Nc1cccc(-c2nc3cccnc3s2)c1C)c1ccccc1 (centres undefined)	inactive
O=c1c2ccccc2nc(/C=C/c2ccco2)n1-c1ccccc1O	inactive
O=C(CCc1ccccc1F)N1CCN(c2ccccc2)CC1	inactive
COc1cc2c(cc1OC)CC1(CCCCC1)N=C2	inactive
COc1ccc2[nH]cc(CCNc3ncnc4ccc(-c5ccc(C(=O)N(C)C)cc5)cc34)c2c1	inactive
CCOC(=O)c1ccc(NC(=O)CC2C(=O)N(c3cccc(OC)c3)C(=O)N2C2CCCCC2)cc1 (centres undefined)	inactive
O=C(Nc1cc(-c2nc3ccccc3o2)ccc1Cl)c1cc([N+](=O)[O-])ccc1N1CCOCC1	inactive
CC(C)CNc1ncnc2c1cnn2Cc1ccc(Cl)cc1	inactive
O=C(c1cccc(Br)c1)N1CCN(Cc2cc(=O)n3nc(-c4ccccc4)sc3n2)CC1	inactive
O=C(NCc1ccco1)C1(c2ccc(Cl)cc2)CCCC1	inactive
Cc1cccc(N2CCC(NCc3c(C(=O)N4CCCCC4)nc4c(C)cccn34)CC2)c1	inactive
O=C(c1cccc(Cn2cccn2)c1)N1CCOc2c(cc(-c3csc4ccccc34)cc2OC2CCOC2)C1 (centres undefined)	inactive
Cc1cccnc1C(NC(=O)C1CCN(Cc2ccc(Cl)c(Cl)c2)CC1)c1ccc(Cl)cc1 (centres undefined)	inactive

SMILES	Potency
Cc1ccc(S(=O)(=O)c2c(Nc3cccc(Cl)c3)sc(C(=O)c3ccc4c(c3)OCO4)c2N)cc1	inactive
COCC(=O)Nc1cc(C(=O)N2CCCC(c3ccccc3)CC2)c2c(c1)nc(-c1ccncc1)n2C (centres undefined)	inactive
CCOC(=O)CCP(=O)(O)C(O)(c1ccccc1)c1ccccc1	inactive
Cc1ccc(Nc2c3c(nc4ccccc24)CCC3)cc1	17.8 µM (active)
O=C(CSc1nnc(-c2ccco2)n1CC1CCCO1)c1ccccc1 (centres undefined)	inactive
CC(C)C1=CC2=CC[C@@H]3[C@](C)(CO)CCC[C@]3(C)C2CC1 (some centres undefined)	inactive
Cc1ccc(-c2cc(C(=O)N/N=C/C=C/c3ccco3)c3ccccc3n2)cc1C	1.58 µM (active)
CCn1c2ccccc2c2nnc(SCC(=O)O)nc21	inactive
CCn1c(C(=O)Nc2cc(Cl)ccc2C)cc2sc(Cl)cc21	inactive
COc1ccc(-n2c(=O)c(-c3cn(C)c4ccccc34)nc3cnc(OC)nc32)cc1	inactive
O=C(NCCCN1CCN(c2cccc(Cl)c2)CC1)c1nnc(Cc2ccc(F)cc2Cl)o1	inactive
CCN1CCC(O)(/C=C/c2ccc(C)cc2)C(C(=O)/C=C/c2ccc(C)cc2)C1 (centres undefined)	28.2 µM (active)
COc1ccc2[nH]cc(CCNc3cc(-c4ccccc4CN(C)C)ncn3)c2c1	inactive
COc1ccc(C(=O)Nc2nc(-c3ccc(S(=O)(=O)N4CCOCC4)cc3)cs2)cc1	7.94 µM (active)
Cc1ccc(C(NC(=O)C2CCN(CCOc3ccc(Cl)cc3Cl)CC2)c2ccccn2)cc1 (centres undefined)	inactive
CCOC(=O)c1cc2c(=O)n3ccccc3nc2n(CC2CCCO2)c1=NC(=O)c1ccccc1F (centres undefined)	inactive
COCCNc1cc(-c2c(C)noc2C)ncn1	inactive
CC=CCn1c(SCCCc2ccccc2)nc2c1c(=O)[nH]c(=O)n2C	inactive
CCOC(=O)N1CCN(C(=O)C2CCN(c3ncnc4c3sc3cccc(F)c34)CC2)CC1	14.1 µM (active)
CC(=O)OCC(=O)[C@@]1(O)CCC2C3CCC4=CC(=O)CC[C@]4(C)C3C(=O)C[C@]21C (some centres undefined)	inactive
Cc1cccn2c(CNCC(C)Oc3cccnc3)c(C(=O)N3CCOCC3)nc12 (centres undefined)	4.47 µM (active)
CC(C)(C)NC(=O)COC(=O)c1cc(Cl)ccc1[N+](=O)[O-]	inactive
O=C(Nc1ccccc1Cl)N1CCC(CN2CCCC2)CC1	inactive
Cc1ccc(C(=O)N/C(=C\c2ccco2)C(=O)NC2CCS(=O)(=O)C2)cc1 (centres undefined)	inactive
